In PubChem BioAssay AID1508601 (ICCB-Longwood Screening Facility, Harvard Medical School, 2020):
Where “and” joins values, the source holds several entries; their conditions need not be identical. Equal entries are not always repeated. The whole screen tested about 5,700 compounds, of which about 85 (1%) were called active. Cut-off read from the data, not from the text of the source: active = p53-positive nuclei above about 36% (passing the limit was not always enough); inactive = the rest. Many of the other results were omitted from the sample, so actives are more common in it than they were. More than one record can exist for a structure, and the calls need not agree.

Legend:
[1] = nuclear p53 accumulation, HPV+ cells – imaging, p53-positive nuclei imaging, 24 h, 48 h (AID 1508601); details: 24/48 h
[2] = target: Cellular tumor antigen p53 (Homo sapiens) (UniProt P04637); assay: as above; details: 24/48 h, stronger effect = higher value
[3] = measured here: cell number at 24 h, Library stock concentration: 10 mM
[4] = measured here: cell number at 48 h, Library stock concentration: 10 mM
[5] = Library stock concentration: 10 mM
[6] = measured here: p53 positive nuclei at 24 h, Library stock concentration: 10 mM
[7] = measured here: cell number at 24 h, concentration not given here
[8] = measured here: cell number at 48 h, concentration not given here
[9] = measured here: p53 positive nuclei at 24 h, concentration not given here
[10] = measured here: cell number at 24 h, Library stock concentration: 3.33 mM
[11] = measured here: cell number at 48 h, Library stock concentration: 3.33 mM
[12] = Library stock concentration: 3.33 mM
[13] = measured here: p53 positive nuclei at 24 h, Library stock concentration: 3.33 mM

Cellular tumor antigen p53 (Homo sapiens), sequence (P04637 whole entry, looked up): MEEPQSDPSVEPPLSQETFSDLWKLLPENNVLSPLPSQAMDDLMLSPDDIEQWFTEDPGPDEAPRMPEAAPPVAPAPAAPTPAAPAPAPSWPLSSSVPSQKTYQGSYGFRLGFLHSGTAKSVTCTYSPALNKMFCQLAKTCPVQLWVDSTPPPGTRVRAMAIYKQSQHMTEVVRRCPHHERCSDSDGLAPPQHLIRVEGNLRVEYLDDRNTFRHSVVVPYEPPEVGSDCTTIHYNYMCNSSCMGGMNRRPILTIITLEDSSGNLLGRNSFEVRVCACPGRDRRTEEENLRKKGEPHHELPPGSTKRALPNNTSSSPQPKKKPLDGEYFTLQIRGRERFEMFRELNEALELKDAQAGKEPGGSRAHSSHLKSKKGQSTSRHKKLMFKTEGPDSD

CC1=C(O)C(=O)C=C2C1=CC=C1[C@@]2(C)CC[C@@]2(C)C3C[C@](C)(C(=O)O)CC[C@]3(C)CC[C@]12C (stereo partly drawn)
nuclei count, normalised ([1]; measured here: cell number at 24 h, Library stock concentration: 46 uM): 117%
nuclei count, normalised ([1]; measured here: cell number at 24 h, Library stock concentration: 278 uM): 114%
nuclei count, normalised ([1]; measured here: cell number at 24 h, Library stock concentration: 1.67 mM): 57.4%
nuclei count, normalised [1, 3]: 47.5%
nuclei count, normalised ([1]; measured here: cell number at 48 h, Library stock concentration: 46 uM): 112%
nuclei count, normalised ([1]; measured here: cell number at 48 h, Library stock concentration: 278 uM): 104%
nuclei count, normalised ([1]; measured here: cell number at 48 h, Library stock concentration: 1.67 mM): 48.7%
nuclei count, normalised [1, 4]: 31.9%
p53-positive nuclei, normalised ([2]; Library stock concentration: 46 uM): 0.197% (inactive)
p53-positive nuclei, normalised ([2]; Library stock concentration: 278 uM): 0.188% (inactive)
p53-positive nuclei, normalised ([2]; Library stock concentration: 1.67 mM): 8.51% (inactive)
p53-positive nuclei, normalised [2, 5]: 26.6% (inactive)
p53-positive nuclei, normalised ([2]; measured here: p53 positive nuclei at 24 h, Library stock concentration: 46 uM): -0.0305%
p53-positive nuclei, normalised ([2]; measured here: p53 positive nuclei at 24 h, Library stock concentration: 278 uM): -0.0276%
p53-positive nuclei, normalised ([2]; measured here: p53 positive nuclei at 24 h, Library stock concentration: 1.67 mM): 9.81%
p53-positive nuclei, normalised [2, 6]: 29.3%

CC1=C(O)C(=O)C=C2C1=CC=C1[C@@]2(C)CCC2(C)C3C[C@](C)(C(=O)O)CC[C@]3(C)CC[C@]12C (stereo partly drawn)
nuclei count, normalised ([1]; measured here: cell number at 24 h, Library stock concentration: 80 uM): 94.9%
nuclei count, normalised ([1]; measured here: cell number at 24 h, Library stock concentration: 400 uM): 109%
nuclei count, normalised ([1]; measured here: cell number at 24 h, Library stock concentration: 2 mM): 92%
nuclei count, normalised [1, 3]: 46.3%
nuclei count, normalised ([1]; measured here: cell number at 48 h, Library stock concentration: 80 uM): 95.5%
nuclei count, normalised ([1]; measured here: cell number at 48 h, Library stock concentration: 400 uM): 109%
nuclei count, normalised ([1]; measured here: cell number at 48 h, Library stock concentration: 2 mM): 91.7%
nuclei count, normalised [1, 4]: 28.8%
p53-positive nuclei, normalised ([2]; Library stock concentration: 80 uM): 0.0324% (inactive)
p53-positive nuclei, normalised ([2]; Library stock concentration: 400 uM): 0.159% (inactive)
p53-positive nuclei, normalised ([2]; Library stock concentration: 2 mM): 0.635% (inactive)
p53-positive nuclei, normalised [2, 5]: 9.53% (inactive)
p53-positive nuclei, normalised ([2]; measured here: p53 positive nuclei at 24 h, Library stock concentration: 80 uM): 0.113%
p53-positive nuclei, normalised ([2]; measured here: p53 positive nuclei at 24 h, Library stock concentration: 400 uM): 0.398%
p53-positive nuclei, normalised ([2]; measured here: p53 positive nuclei at 24 h, Library stock concentration: 2 mM): 0.116%
p53-positive nuclei, normalised [2, 6]: 10.2%

CC1=C(O)C(=O)C=C2C1=CC=C1[C@@]2(C)CC[C@@]2(C)[C@@H]3C[C@](C)(C(=O)O)CC[C@]3(C)CC[C@]12C
nuclei count, normalised [1, 7]: 88.7% and 27%
nuclei count, normalised [1, 8]: 109% and 15.7%
p53-positive nuclei, normalised ([2]; concentration not given here): 0.0329% (inactive) and 96.6% (active)
p53-positive nuclei, normalised [2, 9]: 0.225% and 93.4%

CCCCCCCCCCCC[N+](C)(C)CCOc1ccccc1
nuclei count, normalised [1, 10]: 115%
nuclei count, normalised [1, 11]: 110%
p53-positive nuclei, normalised [2, 12]: -0.174% (inactive)
p53-positive nuclei, normalised [2, 13]: -0.284%

CCCCC/C=C\C/C=C\C/C=C\C/C=C\CCCCOC(CO)CO
nuclei count, normalised [1, 7]: 104%
nuclei count, normalised [1, 8]: 111%
p53-positive nuclei, normalised ([2]; concentration not given here): 0.099% (inactive)
p53-positive nuclei, normalised [2, 9]: 0.34%

CC=C(C)C(=O)NC(c1ccccc1)C(O)C(=O)OC1C[C@@]2(O)C(OC(=O)c3ccccc3)[C@@H]3[C@]4(OC(C)=O)COC4CC(O)[C@@]3(C)C(=O)C(OC(C)=O)C(=C1C)C2(C)C (stereo partly drawn)
nuclei count, normalised [1, 10]: 33.5%
nuclei count, normalised [1, 11]: 28.1%
p53-positive nuclei, normalised [2, 12]: 1.63% (inactive)
p53-positive nuclei, normalised [2, 13]: -0.0935%

OC1CN2CCC(O)[C@H]2C(O)C1O (stereo partly drawn)
nuclei count, normalised ([1]; measured here: cell number at 24 h, Library stock concentration: 500 nM): 98.9%
nuclei count, normalised ([1]; measured here: cell number at 24 h, Library stock concentration: 1.5 uM): 116%
nuclei count, normalised ([1]; measured here: cell number at 24 h, Library stock concentration: 4.6 uM): 110%
nuclei count, normalised ([1]; measured here: cell number at 24 h, Library stock concentration: 13.7 uM): 107%
nuclei count, normalised ([1]; measured here: cell number at 24 h, Library stock concentration: 41 uM): 109%
nuclei count, normalised ([1]; measured here: cell number at 24 h, Library stock concentration: 123 uM): 108%
nuclei count, normalised ([1]; measured here: cell number at 24 h, Library stock concentration: 370 uM): 107%
nuclei count, normalised ([1]; measured here: cell number at 24 h, Library stock concentration: 1.111 mM): 107%
nuclei count, normalised ([1]; measured here: cell number at 24 h, Library stock concentration: 3.333 mM): 105%
nuclei count, normalised [1, 3]: 105%
nuclei count, normalised ([1]; measured here: cell number at 48 h, Library stock concentration: 500 nM): 102%
nuclei count, normalised ([1]; measured here: cell number at 48 h, Library stock concentration: 1.5 uM): 111%
nuclei count, normalised ([1]; measured here: cell number at 48 h, Library stock concentration: 4.6 uM): 108%
nuclei count, normalised ([1]; measured here: cell number at 48 h, Library stock concentration: 13.7 uM): 105%
nuclei count, normalised ([1]; measured here: cell number at 48 h, Library stock concentration: 41 uM): 110%
nuclei count, normalised ([1]; measured here: cell number at 48 h, Library stock concentration: 123 uM): 108%
nuclei count, normalised ([1]; measured here: cell number at 48 h, Library stock concentration: 370 uM): 106%
nuclei count, normalised ([1]; measured here: cell number at 48 h, Library stock concentration: 1.111 mM): 102%
nuclei count, normalised ([1]; measured here: cell number at 48 h, Library stock concentration: 3.333 mM): 106%
nuclei count, normalised [1, 4]: 104%
p53-positive nuclei, normalised ([2]; Library stock concentration: 500 nM): -0.0904% (inactive)
p53-positive nuclei, normalised ([2]; Library stock concentration: 1.5 uM): 0.192% (inactive)
p53-positive nuclei, normalised ([2]; Library stock concentration: 4.6 uM): 0.0933% (inactive)
p53-positive nuclei, normalised ([2]; Library stock concentration: 13.7 uM): -0.133% (inactive)
p53-positive nuclei, normalised ([2]; Library stock concentration: 41 uM): -0.107% (inactive)
p53-positive nuclei, normalised ([2]; Library stock concentration: 123 uM): 0.0873% (inactive)
p53-positive nuclei, normalised ([2]; Library stock concentration: 370 uM): 0.261% (inactive)
p53-positive nuclei, normalised ([2]; Library stock concentration: 1.111 mM): -0.0118% (inactive)
p53-positive nuclei, normalised ([2]; Library stock concentration: 3.333 mM): 0.175% (inactive)
p53-positive nuclei, normalised [2, 5]: -0.135% (inactive)
p53-positive nuclei, normalised ([2]; measured here: p53 positive nuclei at 24 h, Library stock concentration: 500 nM): -0.068%
p53-positive nuclei, normalised ([2]; measured here: p53 positive nuclei at 24 h, Library stock concentration: 1.5 uM): 0.213%
p53-positive nuclei, normalised ([2]; measured here: p53 positive nuclei at 24 h, Library stock concentration: 4.6 uM): -0.135%
p53-positive nuclei, normalised ([2]; measured here: p53 positive nuclei at 24 h, Library stock concentration: 13.7 uM): -0.189%
p53-positive nuclei, normalised ([2]; measured here: p53 positive nuclei at 24 h, Library stock concentration: 41 uM): 0.0835%
p53-positive nuclei, normalised ([2]; measured here: p53 positive nuclei at 24 h, Library stock concentration: 123 uM): 0.197%
p53-positive nuclei, normalised ([2]; measured here: p53 positive nuclei at 24 h, Library stock concentration: 370 uM): 0.0352%
p53-positive nuclei, normalised ([2]; measured here: p53 positive nuclei at 24 h, Library stock concentration: 1.111 mM): -0.189%
p53-positive nuclei, normalised ([2]; measured here: p53 positive nuclei at 24 h, Library stock concentration: 3.333 mM): -0.0741%
p53-positive nuclei, normalised [2, 6]: 0.108%
